# “And” between values parts separate entries of the source, which are not always exact repeats. Equal entries are not always repeated. Where two headings read alike, the source gives them in different places.
# What was measured:
# [1] = test system: T1, NDR1; conditions: n = 1
# T1 construct: gene STK38
# [2] = test system: NDR2; conditions: concentration: 1 μM, replicates: in singlicate; n = 1
# [3] = test system: NEK10; conditions: n = 1
# [4] = test system: NEK11; conditions: concentration: 1 μM, replicates: in singlicate; n = 1
# [5] = test system: NEK1; conditions: concentration: 1 μM, replicates: in singlicate; n = 1
# [6] = test system: NEK2; conditions: n = 1
# [7] = test system: NEK3; conditions: n = 1
# [8] = test system: NEK4; conditions: n = 1
# [9] = test system: NEK5; conditions: n = 1
# [10] = test system: NEK6; conditions: concentration: 1 μM, replicates: in singlicate; n = 1
# [11] = test system: NEK7; conditions: n = 1
# [12] = test system: NEK9; conditions: n = 1
# [13] = test system: T2, NIK; conditions: n = 1
# T2 construct: gene MAP3K14
# [14] = test system: T3, NIM1; conditions: n = 1
# T3 construct: gene MGC42105
# [15] = test system: NLK; conditions: n = 1
# [16] = test system: T4, OSR1; conditions: n = 1
# T4 construct: gene OXSR1
# [17] = test system: PAK1; conditions: n = 1
# [18] = test system: PAK2; conditions: n = 1
# [19] = test system: PAK3; conditions: n = 1
# [20] = test system: PAK4; conditions: concentration: 1 μM, replicates: in singlicate; n = 1
# [21] = concentration: 1 μM, replicates: in singlicate
# [22] = concentration: 1 μM,replicates: in singlicate, 1 µM
# 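Note: KINOMEscan kinase panel screen.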
structure (smiles),measurement,setting,value
C[C@@H]1CCCCN1c1cc(-c2ccc3c(N)n[nH]c3c2)nc(N)n1 [GSK2258759],%Inh,[1]; [21],24%
same,%Inh,[2],12%
same,%Inh,[3]; [21],0%
same,%Inh,[4],0%
same,%Inh,[5],0%
same,%Inh,[6]; [21],3%
same,%Inh,[7]; [21],10%
same,%Inh,[8]; [21],0%
same,%Inh,[9]; [21],8%
same,%Inh,[10],0%
same,%Inh,[11]; [21],0%
same,%Inh,[12]; [21],0%
same,%Inh,[13]; [21],7%
same,%Inh,[14]; [21],0%
same,%Inh,[15]; [21],23%
same,%Inh,[16]; [21],0%
same,%Inh,[17]; [21],6%
same,%Inh,[18]; [21],0%
same,%Inh,[19]; [21],0%
same,%Inh,[20],0%
CSc1nn2c(=O)cc(N3CCOCC3)nc2n1Cc1cccc(C(F)(F)F)c1C [GSK2363608],%Inh,[1]; [22],17% and 8%
same,%Inh,[2],0%
same,%Inh,[3]; [22],8% and 28%
same,%Inh,[4],0%
same,%Inh,[5],0%
same,%Inh,[6]; [22],100% and 1%
same,%Inh,[7]; [22],14% and 3%
same,%Inh,[8]; [22],0% and 16%
same,%Inh,[9]; [22],23% and 0%
same,%Inh,[10],0%
same,%Inh,[11]; [22],3% and 0%
same,%Inh,[12]; [22],22% and 2%
same,%Inh,[13]; [22],0% and 6%
same,%Inh,[14]; [22],2% and 12%
same,%Inh,[15]; [22],2% and 37%
same,%Inh,[16]; [22],15% and 7%
same,%Inh,[17]; [22],0% and 38%
same,%Inh,[18]; [22],0% and 37%
same,%Inh,[19]; [22],8% and 0%
same,%Inh,[20],0%
CC(=O)Nc1nc2cnc(Nc3cc(NC(=O)c4cccc(CCC#N)c4)ccc3C)nc2s1,%Inh,[1]; [21],0%
same,%Inh,[2],22%
same,%Inh,[3]; [21],13%
same,%Inh,[4],0%
same,%Inh,[5],0%
same,%Inh,[6]; [21],2%
same,%Inh,[7]; [21],7%
same,%Inh,[8]; [21],0%
same,%Inh,[9]; [21],0%
same,%Inh,[10],14%
same,%Inh,[11]; [21],6%
same,%Inh,[12]; [21],0%
same,%Inh,[13]; [21],0%
same,%Inh,[14]; [21],0%
same,%Inh,[15]; [21],0%
same,%Inh,[16]; [21],0%
same,%Inh,[17]; [21],0%
same,%Inh,[18]; [21],0%
same,%Inh,[19]; [21],7%
same,%Inh,[20],5%
O=C(Nc1n[nH]c2nc(-c3nccs3)c(Br)cc12)C1CC1 [SB-742251],%Inh,[1]; [21],0%
same,%Inh,[2],0%
same,%Inh,[3]; [21],0%
same,%Inh,[4],48%
same,%Inh,[5],0%
same,%Inh,[6]; [21],0%
same,%Inh,[7]; [21],8%
same,%Inh,[8]; [21],21%
same,%Inh,[9]; [21],10%
same,%Inh,[10],0%
same,%Inh,[11]; [21],0%
same,%Inh,[12]; [21],0%
same,%Inh,[13]; [21],44%
same,%Inh,[14]; [21],0%
same,%Inh,[15]; [21],0%
same,%Inh,[16]; [21],7%
same,%Inh,[17]; [21],2%
same,%Inh,[18]; [21],16%
same,%Inh,[19]; [21],20%
same,%Inh,[20],0%
Cc1cccc(-c2cc(Nc3ccncc3)c3ccccc3n2)n1 [GSK223675],%Inh,[1]; [21],0%
same,%Inh,[2],0%
same,%Inh,[3]; [21],0%
same,%Inh,[4],0%
same,%Inh,[5],0%
same,%Inh,[6]; [21],0%
same,%Inh,[7]; [21],17%
same,%Inh,[8]; [21],0%
same,%Inh,[9]; [21],0%
same,%Inh,[10],0%
same,%Inh,[11]; [21],0%
same,%Inh,[12]; [21],8%
same,%Inh,[13]; [21],14%
same,%Inh,[14]; [21],0%
same,%Inh,[15]; [21],10%
same,%Inh,[16]; [21],6%
same,%Inh,[17]; [21],6%
same,%Inh,[18]; [21],2%
same,%Inh,[19]; [21],0%
same,%Inh,[20],0%
CS(=O)(=O)c1ccc(-c2nc3n(c2-c2ccncc2)CCC3)cc1 [SKF-105942],%Inh,[1]; [21],19%
same,%Inh,[2],0%
same,%Inh,[3]; [21],17%
same,%Inh,[4],0%
same,%Inh,[5],0%
same,%Inh,[6]; [21],15%
same,%Inh,[7]; [21],58%
same,%Inh,[8]; [21],22%
same,%Inh,[9]; [21],1%
same,%Inh,[10],0%
same,%Inh,[11]; [21],0%
same,%Inh,[12]; [21],0%
same,%Inh,[13]; [21],3%
same,%Inh,[14]; [21],17%
same,%Inh,[15]; [21],0%
same,%Inh,[16]; [21],0%
same,%Inh,[17]; [21],19%
same,%Inh,[18]; [21],26%
same,%Inh,[19]; [21],0%
same,%Inh,[20],0%
Cn1ccc2ncnc(Oc3ccc(Nc4nc5ccccc5[nH]4)cc3)c21,%Inh,[1]; [21],0%
same,%Inh,[2],10%
same,%Inh,[3]; [21],0%
same,%Inh,[4],0%
same,%Inh,[5],0%
same,%Inh,[6]; [21],0%
same,%Inh,[7]; [21],0%
same,%Inh,[8]; [21],99.9%
same,%Inh,[9]; [21],0%
same,%Inh,[10],0%
same,%Inh,[11]; [21],0%
same,%Inh,[12]; [21],0%
same,%Inh,[13]; [21],0%
same,%Inh,[14]; [21],0%
same,%Inh,[15]; [21],4%
same,%Inh,[16]; [21],0%
same,%Inh,[17]; [21],14%
same,%Inh,[18]; [21],0%
same,%Inh,[19]; [21],0%
same,%Inh,[20],0%
COc1cc(Nc2nccc(N3CCC(NC(=O)Nc4cc(C)ccc4C)C3)n2)cc(OC)c1OC (centres unmarked) [GSK1379762],%Inh,[1]; [21],0%
same,%Inh,[2],0%
same,%Inh,[3]; [21],20%
same,%Inh,[4],0%
same,%Inh,[5],22%
same,%Inh,[6]; [21],25%
same,%Inh,[7]; [21],9%
same,%Inh,[8]; [21],4%
same,%Inh,[9]; [21],91.6%
same,%Inh,[10],1%
same,%Inh,[11]; [21],54%
same,%Inh,[12]; [21],32%
same,%Inh,[13]; [21],32%
same,%Inh,[14]; [21],27%
same,%Inh,[15]; [21],0%
same,%Inh,[16]; [21],9%
same,%Inh,[17]; [21],11%
same,%Inh,[18]; [21],4%
same,%Inh,[19]; [21],29%
same,%Inh,[20],0%
Cc1cccc(-c2nc(Nc3ccncc3)c3ccccc3n2)n1 [GW855857],%Inh,[1]; [21],8%
same,%Inh,[2],6%
same,%Inh,[3]; [21],0%
same,%Inh,[4],0%
same,%Inh,[5],0%
same,%Inh,[6]; [21],0%
same,%Inh,[7]; [21],30%
same,%Inh,[8]; [21],0%
same,%Inh,[9]; [21],10%
same,%Inh,[10],21%
same,%Inh,[11]; [21],0%
same,%Inh,[12]; [21],0%
same,%Inh,[13]; [21],0%
same,%Inh,[14]; [21],0%
same,%Inh,[15]; [21],47%
same,%Inh,[16]; [21],0%
same,%Inh,[17]; [21],0%
same,%Inh,[18]; [21],0%
same,%Inh,[19]; [21],0%
same,%Inh,[20],0%
Cc1cccc(-c2nc(C)cc(Nc3ccncc3)n2)n1 [GSK257997],%Inh,[1]; [21],7%
same,%Inh,[2],0%
same,%Inh,[3]; [21],27%
same,%Inh,[4],0%
same,%Inh,[5],0%
same,%Inh,[6]; [21],0%
same,%Inh,[7]; [21],0%
same,%Inh,[8]; [21],0%
same,%Inh,[9]; [21],20%
same,%Inh,[10],0%
same,%Inh,[11]; [21],0%
same,%Inh,[12]; [21],46%
same,%Inh,[13]; [21],10%
same,%Inh,[14]; [21],6%
same,%Inh,[15]; [21],30%
same,%Inh,[16]; [21],10%
same,%Inh,[17]; [21],44%
same,%Inh,[18]; [21],41%
same,%Inh,[19]; [21],32%
same,%Inh,[20],23%
